Experimental data from PubChem BioAssay (NCATS).
Records with an inconclusive call do not appear. Where a call stands in place of a potency, no number is given. Activity calls are given as the source filed them. Calls follow the shape of the dose curve; as a rule, active = well fitted inhibition curve with a large enough effect; inconclusive = small, poorly fitted or top-dose-only effect; inactive = flat fitted curve, though single readings scatter.

Columns and labels:
Assay in all cases: qHTS profiling for inhibitors of Plasmodium falciparum proliferation (AID 504749); also: nearly all actives have a fitted effect of over 60% in size
Settings in all cases: P. falciparum in erythrocytes, SYBR Green DNA, 72 h; series mostly up to 28.7 µM
AA1029 = system: AA1029
Method in brief: (§1)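 Fluorescence of SYBR Green-bound parasite DNA, read at 485/535 nm, served as the growth measure. Infected erythrocytes were cultured with compound 72 h; artemisinin (0.29 uM) and DMSO wells defined the normalization range.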

AS120 = system: AS120
Method in brief: as §1

ATS189 = system: ATS189
Method in brief: as §1

ATS95 = system: ATS95
Method in brief: as §1

C2A = system: C2A
Method in brief: as §1

CP185 = system: CP185
Method in brief: as §1

CP191 = system: CP191
Method in brief: as §1

CP192 = system: CP192
Method in brief: as §1

CP194 = system: CP194
Method in brief: as §1

CP201 = system: CP201
Method in brief: as §1
Potency is read from the fitted curve at half-maximal effect.

Row | SMILES | Potency (AA1029) | Potency (AS120) | Potency (ATS189) | Potency (ATS95) | Potency (C2A) | Potency (CP185) | Potency (CP191) | Potency (CP192) | Potency (CP194) | Potency (CP201)
1 | NS(=O)(=O)c1cc(C(=O)O)cc(N2CCCC2)c1Oc1ccccc1 | inactive | inactive | inactive | inactive | inactive | inactive | inactive | inactive | inactive | inactive
2 | CC(=O)Nc1ccc(OC(=O)c2ccccc2OC(C)=O)cc1 | inactive | inactive | inactive | inactive | inactive | inactive | inactive | inactive | inactive | inactive
3 | C#C[C@]1(O)CC[C@H]2[C@@H]3CCc4cc(OC)ccc4[C@H]3CC[C@@]21C | inactive | inactive | inactive | inactive | inactive | inactive | inactive | inactive | inactive | inactive
4 | CCCCC(CC)COC(=O)/C=C/c1ccc(OC)cc1 (stereo not drawn) | inactive | inactive | inactive | inactive | inactive | inactive | inactive | inactive | inactive | inactive
5 | O[C@@H](c1cc(C(F)(F)F)nc2c(C(F)(F)F)cccc12)[C@H]1CCCCN1 | 11.2 nM (active) | 20 nM (active) | 28.2 nM (active) | 28.2 nM (active) | 70.8 nM (active) | 79.4 nM (active) | 50.1 nM (active) | 120 nM (active) | 213 nM (active) | 379 nM (active)
6 | CC[C@H](c1ccc(O)cc1)[C@@H](CC)c1ccc(O)cc1 | inactive | inactive | inactive | inactive | inactive | inactive | inactive | inactive | inactive | inactive
7 | Oc1ccccc1C=NCc1ccccc1 | inactive | inactive | inactive | inactive | inactive | inactive | inactive | inactive | inactive | inactive
8 | CCCCC(CC)COC(=O)c1ccc(N(C)C)cc1 (stereo not drawn) | inactive | inactive | inactive | inactive | inactive | inactive | inactive | inactive | inactive | inactive
9 | Cc1cc(NS(=O)(=O)c2ccc(N)cc2)nc(C)n1 | inactive | inactive | inactive | inactive | inactive | inactive | inactive | inactive | inactive | inactive
10 | CCCCc1cc2ccccc2c(OCCN(C)C)n1 | inactive | inactive | inactive | inactive | inactive | inactive | inactive | inactive | inactive | inactive
11 | O=C(O)P(=O)(O)O | inactive | inactive | inactive | inactive | inactive | inactive | inactive | inactive | inactive | inactive
12 | CC1=C(C(=O)O)N2C(=O)[C@@H](NC(=O)[C@H](N)c3ccccc3)[C@H]2SC1 | inactive | inactive | inactive | inactive | inactive | inactive | inactive | inactive | inactive | inactive
13 | C[C@@H](O)[C@H]1C(=O)N2C(C(=O)O)=C(S[C@@H]3CN[C@H](CNS(N)(=O)=O)C3)[C@H](C)[C@H]12 | inactive | inactive | inactive | inactive | inactive | inactive | inactive | inactive | inactive | inactive
14 | C=CCN1CCc2nc(N)sc2CC1 | inactive | inactive | inactive | inactive | inactive | inactive | inactive | inactive | inactive | inactive
15 | CCCCCCCCCCCCCC(=O)OC(C)C | inactive | inactive | inactive | inactive | inactive | inactive | inactive | inactive | inactive | inactive
16 | c1ccc(-c2nc[nH]c2-c2ccccc2)cc1 | inactive | inactive | inactive | inactive | inactive | inactive | inactive | inactive | inactive | inactive
17 | CCCN(CCC)S(=O)(=O)c1ccc(C(=O)O)cc1 | inactive | inactive | inactive | inactive | inactive | inactive | inactive | inactive | inactive | inactive
18 | O=C(Nc1ccc([N+](=O)[O-])cc1)Nc1ccc([N+](=O)[O-])cc1 | inactive | inactive | inactive | inactive | inactive | inactive | inactive | inactive | inactive | inactive
19 | CC(=O)Nc1ncc([N+](=O)[O-])s1 | inactive | inactive | inactive | inactive | inactive | inactive | inactive | inactive | inactive | inactive
20 | O=C1C(O)=C(O)C(=O)C(O)=C1O | inactive | inactive | inactive | inactive | inactive | inactive | inactive | inactive | inactive | inactive
21 | OCc1ccccn1 | inactive | inactive | inactive | inactive | inactive | inactive | inactive | inactive | inactive | inactive
22 | CCCCNC(=O)NS(=O)(=O)c1ccc(N)cc1 | inactive | inactive | inactive | inactive | inactive | inactive | inactive | inactive | inactive | inactive
23 | CC(=O)NC(=O)c1ccccc1O | inactive | inactive | inactive | inactive | inactive | inactive | inactive | inactive | inactive | inactive
24 | CCN(CC)CCNC(=O)COc1ccc(OC)cc1 | inactive | inactive | inactive | inactive | inactive | inactive | inactive | inactive | inactive | inactive
25 | Cc1cccc(C)c1NC(=O)c1ccccc1C(=O)O | inactive | inactive | inactive | inactive | inactive | inactive | inactive | inactive | inactive | inactive
26 | O=c1[nH]c(=O)n([C@H]2C[C@H](O)[C@@H](CO)O2)cc1F | inactive | inactive | inactive | inactive | inactive | inactive | inactive | inactive | inactive | inactive
27 | CCN(CC)CCNC(=O)c1cc(Br)c(N)cc1OC | inactive | inactive | inactive | inactive | inactive | inactive | inactive | inactive | inactive | inactive
28 | CC(=O)OCC(=O)[C@H]1CC[C@H]2[C@@H]3CCC4=CC(=O)CC[C@]4(C)[C@H]3CC[C@]12C | inactive |  | inactive |  | inactive | inactive | inactive | inactive | inactive | inactive
29 | Nc1nc(N)c(-c2ccccc2)s1 | inactive | inactive | inactive | inactive | inactive | inactive | inactive | inactive | inactive | inactive
